Molecular target: Ribosomal protein S6 kinase alpha-6 (Homo sapiens) (UniProt Q9UK32)
Details: at 0.1 µM
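Also: reported value is the mean inhibition of RSK4, from the GSK PKIS kinase inhibitor screen.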

Sequence of Ribosomal protein S6 kinase alpha-6 (Homo sapiens) (Q9UK32 whole entry): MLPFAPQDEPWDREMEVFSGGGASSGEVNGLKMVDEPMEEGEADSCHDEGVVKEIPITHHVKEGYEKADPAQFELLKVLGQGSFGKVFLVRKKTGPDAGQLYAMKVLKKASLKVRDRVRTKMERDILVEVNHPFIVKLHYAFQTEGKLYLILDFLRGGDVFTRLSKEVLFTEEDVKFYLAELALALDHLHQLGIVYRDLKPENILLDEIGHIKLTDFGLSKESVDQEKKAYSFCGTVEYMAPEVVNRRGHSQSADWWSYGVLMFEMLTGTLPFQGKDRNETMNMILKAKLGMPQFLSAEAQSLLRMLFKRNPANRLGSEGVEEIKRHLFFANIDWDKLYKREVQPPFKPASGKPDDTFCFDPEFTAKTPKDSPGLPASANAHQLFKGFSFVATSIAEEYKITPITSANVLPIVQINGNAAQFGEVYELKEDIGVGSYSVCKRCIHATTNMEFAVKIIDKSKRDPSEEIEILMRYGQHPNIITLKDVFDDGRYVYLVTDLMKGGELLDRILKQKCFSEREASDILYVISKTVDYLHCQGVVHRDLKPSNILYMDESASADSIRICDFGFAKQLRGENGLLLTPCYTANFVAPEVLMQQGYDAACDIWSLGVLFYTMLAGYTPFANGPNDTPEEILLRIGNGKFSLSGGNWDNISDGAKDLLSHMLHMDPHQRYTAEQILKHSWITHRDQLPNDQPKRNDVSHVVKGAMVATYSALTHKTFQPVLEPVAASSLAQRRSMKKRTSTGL

Row | Compound | inhibition [%]
1 | c1ccc(COc2ccc(Nc3ncnc4ccc(-c5ccco5)cc34)cc2)cc1 | 0.12
2 | COC(=O)Nc1nc2ccc(S(=O)(=O)c3ccc(NC(=O)Nc4cc(C(F)(F)F)ccc4F)cc3)cc2[nH]1 | 0.08
3 | CN(C)CCOc1ccc(-c2nc(-c3ccncc3)c(-c3ccc4c(c3)CC/C4=N\O)[nH]2)cc1 | 0.86
4 | CS(=O)(=O)CCNCc1ccc(-c2ccc3ncnc(Nc4ccc(OCc5ccccc5)c(C(F)(F)F)c4)c3c2)o1 | 0.89
5 | COc1cc2ncn(-c3cc(OCc4ccccc4C(F)(F)F)c(C(=O)N(C)C)s3)c2cc1OC | -0.29
6 | CC(C)COC(=O)c1ccc2c(c1)/C(=C/Nc1ccc(S(N)(=O)=O)cc1)C(=O)N2 | 4.96
7 | CCc1nn2ncccc2c1-c1ccnc(NC2CC2)n1 | 1.44
8 | CN1CCC(n2cnc(-c3ccc(F)cc3)c2-c2ccnc(Nc3ccccc3)n2)CC1 | 3.17
9 | FC(F)(F)c1cccc(-c2nn3ncccc3c2-c2ccnc(Nc3ccc4c(c3)OCCO4)n2)c1 | 1.4
10 | COc1ccc2[nH]c3c4[nH]c5ccc(OC)cc5c4c4c(c3c2c1)C(=O)NC4=O | 58.2
11 | CNC(=O)c1cccc(C#Cc2cncnc2Nc2ccc(OCc3cccc(F)c3)c(Cl)c2)c1 | -0.53
12 | COc1cc(N2CCN(C(C)C)CC2)ccc1Nc1nc(Nc2ccc(F)cc2C(N)=O)c2cc[nH]c2n1 | 14.5
13 | Fc1ccc(-c2cc(-c3c[nH]nc3-c3ccccn3)ccn2)cc1 | -0.68
14 | COc1cc2c(cc1Nc1nc(Nc3ccsc3C(N)=O)c3cc[nH]c3n1)N(C(=O)CN(C)C)CCC2(C)C | 11.5

From ChEMBL document CHEMBL1961873, “Compounds: GSK PKIS; Assays: Nanosyn kinase panel” (2012)
